Laboratory results as given in the supplement of paper PMC10849652.
Of roughly 8,800 targets only a part is listed; those with a hit were picked by preference. About 0.5% of all pairs of compound and target were hits. Values without a mark were called inactive.

How the values were obtained:
Assay in all cases: log2 fold change, soluble protein after heating vs DMSO (PISA); higher = thermal stabilisation; K562 lysate, 10 uM; active = over 0.2 and 3.5 SD of the protein, either way, in both replicates (recomputed)
[1] = compound: C#Cc1cccc(Nc2ncnc3cc(OCCOC)c(OCCOC)cc23)c1 [erlotinib]
How it was run: (§1)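 Values give the log-two fold change in thermal stability against solvent controls, from duplicates. Crude K562 extract at 1 mg/mL protein, made by dounce homogenisation in PBS pH 7.4 with 1 mM MgCl2, was treated with 10 μM compound for 30 min. After 3 min heating across 48°C-58°C, aliquots were pooled, adjusted to 0.5% NP-40 at 4°C and centrifuged at 21,000xg for 90 min. The supernatant was measured by TMTpro 16plex LC-MS/MS with channel sums equalised.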

[2] = compound: C/C(=N\NC(=O)C1=CC(=CC=C1)S(=O)(=O)N2CCOCC2)/C3=C(C=CC(=C3)Cl)O
How it was run: as §1

[3] = compound: C1=CC(=CC=C1C2=NC3=C(N2)C=C(C=C3)C(=O)N)OC4=CC=C(C=C4)Cl
How it was run: as §1

[4] = compound: C1=CC2=C(C=CC(=C2)/C=C\3/C(=O)NC(=NCC4=CC=CS4)S3)N=C1
How it was run: as §1

[5] = compound: C1=CC=C(C=C1)C2=NC(=C(N2)C3=CC=NC=C3)C4=CC(=C(C=C4)Cl)O
How it was run: as §1

[6] = compound: C1=CC=C2C(=C1)C3=NNC4=CC=CC(=C43)C2=O
How it was run: as §1

[7] = compound: C1CCN(C1)C(=O)NC2=CC=CC(=C2)NC3=NC=C(C(=N3)NCCC4=CN=CN4)Br
How it was run: as §1

[8] = compound: C1CN(CCC1(CC2=CC=C(C=C2)Cl)N)C3=NC=NC4=C3C=CN4
How it was run: as §1

[9] = compound: C1COCCN1CCN2C3=CC=CC=C3N=C2NC(=O)C4=CC(=CC=C4)[N+](=O)[O-] [IRAK-1-4 Inhibitor I]
How it was run: as §1

[10] = compound: CC(=O)c1cnc2ccc(-c3cc(Cl)c(O)c(Cl)c3)nc2c1N[C@H]1CC[C@H](CN(C)C)CC1
How it was run: as §1

[11] = compound: CC(C)(C)Cn1c(N)nc2ccc(-c3[nH]c(C(C)(C)C)nc3-c3ccc(F)cc3)nc21 [ralimetinib]
How it was run: as §1

[12] = compound: CC(C)(O)CC(=O)NCCn1ccc2ncnc(Nc3ccc(Oc4cccc(C(F)(F)F)c4)c(Cl)c3)c21
How it was run: as §1

[13] = compound: CC(C)C1=C2N=C(C=C(N2N=C1)NCC3=CC=CC=C3)NCCCCCCN
How it was run: as §1

[14] = compound: CC1=C(C(CC(=O)N1)C2=CC=C(C=C2)C(F)(F)F)C(=O)NC3=C(C=C4C(=C3)C=NN4)F
How it was run: as §1

[15] = compound: CC1=C(C2=C(C=C1)C(=O)C3=CC=CC=C3N2CCCN)C
How it was run: as §1

[16] = compound: CC1=C(C=C(C=C1)NC(=O)C2=CC(=CC=C2)C(C)(C)C#N)NC3=CC4=C(C=C3)N=CN(C4=O)C
How it was run: as §1

[17] = compound: CC1=C(C=C(C=C1)NC(=O)C2=CC(=CC=C2)N(C)C)NC(=O)C3=CC=C(C=C3)O
How it was run: as §1

[18] = compound: CC1=CC=C(C=C1)SC2=C3C=C(SC3=CN=C2)C(=O)N
How it was run: as §1

[19] = compound: C1=CC2=NC=CN=C2C=C1/C=C/3\C(=O)NC(=O)S3
How it was run: as §1

[20] = compound: C=CC(=O)N1CCC[C@@H](n2nc(-c3ccc(Oc4ccccc4)cc3)c3c(N)ncnc32)C1 [ibrutinib]
How it was run: as §1

Sequence of UniProt O15247 (O15247 whole entry, looked up): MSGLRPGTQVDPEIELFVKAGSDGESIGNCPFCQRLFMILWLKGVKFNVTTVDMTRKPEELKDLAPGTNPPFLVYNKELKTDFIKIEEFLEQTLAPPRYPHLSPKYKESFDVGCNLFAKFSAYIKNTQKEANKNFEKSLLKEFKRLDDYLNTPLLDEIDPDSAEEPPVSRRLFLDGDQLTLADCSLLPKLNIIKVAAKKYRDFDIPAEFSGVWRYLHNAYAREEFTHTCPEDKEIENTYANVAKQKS
Sequence of UniProt O75122 (O75122 whole entry, looked up): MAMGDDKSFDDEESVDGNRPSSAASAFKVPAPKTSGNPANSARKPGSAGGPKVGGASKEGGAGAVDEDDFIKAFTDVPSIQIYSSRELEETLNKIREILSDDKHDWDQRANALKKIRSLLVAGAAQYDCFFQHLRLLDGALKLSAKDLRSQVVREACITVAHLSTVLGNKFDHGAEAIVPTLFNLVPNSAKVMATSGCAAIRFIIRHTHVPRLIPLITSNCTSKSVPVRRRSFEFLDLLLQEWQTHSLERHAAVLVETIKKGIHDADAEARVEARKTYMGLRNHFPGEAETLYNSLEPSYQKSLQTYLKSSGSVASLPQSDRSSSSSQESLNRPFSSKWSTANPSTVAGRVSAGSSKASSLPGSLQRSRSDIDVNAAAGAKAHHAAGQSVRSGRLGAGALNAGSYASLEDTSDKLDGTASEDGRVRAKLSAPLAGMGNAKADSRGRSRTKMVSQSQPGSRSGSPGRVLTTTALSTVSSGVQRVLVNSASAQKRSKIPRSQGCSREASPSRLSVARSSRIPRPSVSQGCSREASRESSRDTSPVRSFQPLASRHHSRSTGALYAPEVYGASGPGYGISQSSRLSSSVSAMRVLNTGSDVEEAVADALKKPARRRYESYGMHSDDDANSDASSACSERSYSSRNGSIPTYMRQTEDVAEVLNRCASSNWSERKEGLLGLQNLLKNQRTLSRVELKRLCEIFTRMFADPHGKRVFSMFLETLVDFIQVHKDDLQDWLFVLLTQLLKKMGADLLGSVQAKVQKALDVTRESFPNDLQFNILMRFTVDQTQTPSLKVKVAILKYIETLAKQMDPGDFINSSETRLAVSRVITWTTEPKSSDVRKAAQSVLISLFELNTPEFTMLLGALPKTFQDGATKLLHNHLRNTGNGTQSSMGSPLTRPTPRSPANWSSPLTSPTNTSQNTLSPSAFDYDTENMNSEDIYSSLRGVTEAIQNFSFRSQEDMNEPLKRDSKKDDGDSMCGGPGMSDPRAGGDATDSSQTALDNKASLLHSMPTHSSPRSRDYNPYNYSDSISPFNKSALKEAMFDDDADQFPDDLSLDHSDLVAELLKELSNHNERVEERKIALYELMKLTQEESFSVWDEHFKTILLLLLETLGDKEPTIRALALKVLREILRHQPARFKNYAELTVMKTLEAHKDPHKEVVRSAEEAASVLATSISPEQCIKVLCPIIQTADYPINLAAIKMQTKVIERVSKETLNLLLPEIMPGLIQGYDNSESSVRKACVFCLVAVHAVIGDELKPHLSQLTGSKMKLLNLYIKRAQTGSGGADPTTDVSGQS
Sequence of UniProt Q9NQI0 (Q9NQI0 whole entry, looked up): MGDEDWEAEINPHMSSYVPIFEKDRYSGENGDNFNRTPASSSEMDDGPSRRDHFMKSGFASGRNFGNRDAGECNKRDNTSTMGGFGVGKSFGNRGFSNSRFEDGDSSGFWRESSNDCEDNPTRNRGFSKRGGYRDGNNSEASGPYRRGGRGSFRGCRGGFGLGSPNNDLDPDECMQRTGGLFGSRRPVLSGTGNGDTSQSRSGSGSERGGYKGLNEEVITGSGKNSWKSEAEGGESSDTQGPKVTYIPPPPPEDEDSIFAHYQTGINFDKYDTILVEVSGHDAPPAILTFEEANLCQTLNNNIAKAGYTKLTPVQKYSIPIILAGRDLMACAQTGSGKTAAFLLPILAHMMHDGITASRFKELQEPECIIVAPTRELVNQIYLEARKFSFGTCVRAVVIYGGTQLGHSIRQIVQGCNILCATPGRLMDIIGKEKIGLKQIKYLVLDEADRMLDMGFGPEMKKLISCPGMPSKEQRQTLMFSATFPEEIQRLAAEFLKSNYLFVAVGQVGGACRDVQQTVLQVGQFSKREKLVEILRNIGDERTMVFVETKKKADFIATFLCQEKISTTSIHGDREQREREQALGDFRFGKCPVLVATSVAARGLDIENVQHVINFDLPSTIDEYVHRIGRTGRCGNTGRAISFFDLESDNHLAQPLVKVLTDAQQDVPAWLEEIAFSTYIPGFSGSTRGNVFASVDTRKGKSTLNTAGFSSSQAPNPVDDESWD
Sequence of UniProt Q8IWV2 (Q8IWV2 whole entry, looked up): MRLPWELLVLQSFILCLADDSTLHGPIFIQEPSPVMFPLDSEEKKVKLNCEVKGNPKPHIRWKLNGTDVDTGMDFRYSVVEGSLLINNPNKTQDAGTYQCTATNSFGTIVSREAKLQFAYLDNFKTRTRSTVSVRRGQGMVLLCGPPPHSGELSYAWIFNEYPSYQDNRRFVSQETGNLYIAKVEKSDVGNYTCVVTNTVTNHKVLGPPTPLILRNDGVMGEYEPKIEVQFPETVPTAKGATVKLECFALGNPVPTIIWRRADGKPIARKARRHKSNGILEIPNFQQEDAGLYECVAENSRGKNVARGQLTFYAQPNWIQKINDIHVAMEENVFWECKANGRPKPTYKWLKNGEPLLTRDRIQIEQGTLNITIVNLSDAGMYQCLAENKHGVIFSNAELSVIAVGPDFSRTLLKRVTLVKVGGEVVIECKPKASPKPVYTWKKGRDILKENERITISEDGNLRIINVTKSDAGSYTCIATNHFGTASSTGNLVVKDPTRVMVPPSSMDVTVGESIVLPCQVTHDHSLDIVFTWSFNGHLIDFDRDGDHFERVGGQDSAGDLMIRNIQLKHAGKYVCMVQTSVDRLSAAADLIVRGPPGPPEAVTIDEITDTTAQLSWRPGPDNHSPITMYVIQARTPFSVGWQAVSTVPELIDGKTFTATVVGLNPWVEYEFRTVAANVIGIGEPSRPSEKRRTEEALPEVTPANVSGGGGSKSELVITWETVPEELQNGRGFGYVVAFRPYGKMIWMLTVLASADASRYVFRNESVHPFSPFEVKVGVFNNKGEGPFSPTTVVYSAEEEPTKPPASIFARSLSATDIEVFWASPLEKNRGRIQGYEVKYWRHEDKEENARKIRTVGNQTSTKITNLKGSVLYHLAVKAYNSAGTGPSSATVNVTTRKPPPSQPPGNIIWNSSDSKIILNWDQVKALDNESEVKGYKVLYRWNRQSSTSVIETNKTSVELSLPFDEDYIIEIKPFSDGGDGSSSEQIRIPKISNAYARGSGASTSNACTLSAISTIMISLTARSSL
Sequence of UniProt Q9HCG8 (Q9HCG8 whole entry, looked up): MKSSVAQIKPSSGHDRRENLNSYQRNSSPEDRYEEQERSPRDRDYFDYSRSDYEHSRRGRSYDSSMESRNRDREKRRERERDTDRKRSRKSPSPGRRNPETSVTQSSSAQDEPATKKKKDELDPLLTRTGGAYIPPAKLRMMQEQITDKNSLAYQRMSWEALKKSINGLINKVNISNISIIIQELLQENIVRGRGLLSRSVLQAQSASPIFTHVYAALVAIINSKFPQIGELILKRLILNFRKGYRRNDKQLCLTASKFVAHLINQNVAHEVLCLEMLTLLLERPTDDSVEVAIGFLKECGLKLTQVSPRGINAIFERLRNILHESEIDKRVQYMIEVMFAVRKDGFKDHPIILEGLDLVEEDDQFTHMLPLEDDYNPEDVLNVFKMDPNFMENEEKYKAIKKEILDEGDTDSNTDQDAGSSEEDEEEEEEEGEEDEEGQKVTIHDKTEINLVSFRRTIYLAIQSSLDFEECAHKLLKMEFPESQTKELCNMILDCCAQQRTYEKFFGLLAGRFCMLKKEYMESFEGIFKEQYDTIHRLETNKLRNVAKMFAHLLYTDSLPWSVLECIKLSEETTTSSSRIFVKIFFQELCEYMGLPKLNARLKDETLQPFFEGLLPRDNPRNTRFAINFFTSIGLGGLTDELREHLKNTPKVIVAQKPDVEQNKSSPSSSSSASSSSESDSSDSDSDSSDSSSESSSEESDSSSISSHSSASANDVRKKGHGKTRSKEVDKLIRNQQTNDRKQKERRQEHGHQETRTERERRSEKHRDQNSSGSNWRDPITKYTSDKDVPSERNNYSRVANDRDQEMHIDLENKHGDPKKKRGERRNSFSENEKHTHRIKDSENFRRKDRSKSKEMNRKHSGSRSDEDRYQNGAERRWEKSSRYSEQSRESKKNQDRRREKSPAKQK
Sequence of UniProt O94760 (O94760 whole entry, looked up): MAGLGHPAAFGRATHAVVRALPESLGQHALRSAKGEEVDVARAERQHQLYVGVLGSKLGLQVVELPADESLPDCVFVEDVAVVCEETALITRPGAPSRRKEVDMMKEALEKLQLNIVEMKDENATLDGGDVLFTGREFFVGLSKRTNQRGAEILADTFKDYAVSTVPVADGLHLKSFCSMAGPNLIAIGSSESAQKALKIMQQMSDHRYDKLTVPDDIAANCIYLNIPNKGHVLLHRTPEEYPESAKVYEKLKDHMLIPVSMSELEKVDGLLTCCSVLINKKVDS
Sequence of UniProt Q6P3W2 (Q6P3W2 whole entry, looked up): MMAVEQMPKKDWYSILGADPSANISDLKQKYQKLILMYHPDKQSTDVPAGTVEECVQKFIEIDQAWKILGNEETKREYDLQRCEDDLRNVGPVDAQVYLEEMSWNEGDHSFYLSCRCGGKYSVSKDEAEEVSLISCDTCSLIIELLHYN
Sequence of UniProt P19784 (P19784 whole entry, looked up): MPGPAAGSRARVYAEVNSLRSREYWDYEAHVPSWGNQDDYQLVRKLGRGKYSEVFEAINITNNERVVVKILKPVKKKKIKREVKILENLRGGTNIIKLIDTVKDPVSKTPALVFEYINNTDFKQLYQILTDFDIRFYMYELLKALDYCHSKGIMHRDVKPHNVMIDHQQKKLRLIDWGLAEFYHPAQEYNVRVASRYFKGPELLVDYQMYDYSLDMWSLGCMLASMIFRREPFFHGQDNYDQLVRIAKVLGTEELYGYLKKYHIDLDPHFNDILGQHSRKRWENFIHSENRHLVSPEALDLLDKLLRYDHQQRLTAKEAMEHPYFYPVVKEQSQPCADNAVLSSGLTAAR

Target | log2 fold change [1] | log2 fold change [2] | log2 fold change [3] | log2 fold change [4] | log2 fold change [5] | log2 fold change [6] | log2 fold change [7] | log2 fold change [8] | log2 fold change [9] | log2 fold change [10] | log2 fold change [11] | log2 fold change [12] | log2 fold change [13] | log2 fold change [14] | log2 fold change [15] | log2 fold change [16] | log2 fold change [17] | log2 fold change [18] | log2 fold change [19] | log2 fold change [20]
CHFR (UniProt Q96EP1) | -0.011 | 0.179 | 0.066 | -0.068 | -0.027 | 0.257 | -0.023 | -0.013 | -0.011 | 0.158 | 0.007 | -0.049 | -0.047 | 0.003 | -0.06 | -0.021 | 0.031 | 0.102 | – | –
DIAPH1 (UniProt H9KV28) | -0.1 | -0.013 | -0.053 | 0.005 | -0.164 | -0.024 | 0.031 | -0.037 | 0.034 | 0.024 | -0.022 | -0.106 | -0.083 | 0.032 | – | 0.004 | 0.009 | -0.03 | -0.04 | -0.063
CWC22 (UniProt Q9HCG8) | 0.058 | 0.006 | -0.046 | -0.009 | -0.025 | -0.092 | -0.014 | -0.006 | -0.017 | -0.007 | 0.007 | -0.002 | -0.005 | 0.06 | 0 | -0.002 | 0.028 | -0.009 | -0.032 | 0.027
CLASP2 isoform 3 (UniProt O75122) | 0.032 | -0.014 | -0.022 | -0.032 | 0 | -0.024 | -0.024 | 0.057 | -0.012 | 0.004 | 0.019 | -0.014 | 0.025 | 0.019 | -0.008 | 0.023 | 0.042 | 0.004 | -0.018 | –
COX7B (UniProt P24311) | -0.024 | 0.026 | 0.009 | -0.011 | -0.003 | 0.022 | -0.085 | 0.022 | 0.025 | -0.016 | 0.014 | -0.09 | 0.008 | -0.046 | -0.144 | 0.018 | 0.039 | 0.02 | – | –
DNAJC24 (UniProt Q6P3W2) | 0.034 | -0.069 | 0.021 | 0.011 | 0.016 | 0.081 | 0.01 | 0.01 | -0.055 | -0.12 | -0.052 | 0.113 | -0.067 | -0.048 | 0.064 | 0.031 | 0.047 | 0.064 | – | –
DGCR8 (UniProt Q8WYQ5) | 0.045 | -0.026 | 0.019 | 0.023 | 0.002 | -0.011 | -0.019 | 0 | -0.038 | -0.049 | 0.014 | -0.014 | 0.015 | 0.02 | -0.018 | -0.219 | 0.071 | -0.006 | -0.057 | 0.031
CLIC2 (UniProt O15247) | 0.036 | 0.022 | -0.005 | -0.03 | -0.014 | -0.014 | 0.019 | 0.015 | 0.006 | -0.014 | 0.004 | 0.004 | 0.04 | -0.01 | 0.018 | 0.005 | 0.006 | 0.001 | -0.014 | –
CLP1 (UniProt Q92989) | 0.024 | 0.027 | -0.011 | -0.001 | -0.014 | 0.034 | -0.024 | -0.033 | -0.045 | 0.062 | 0.006 | 0.003 | 0.012 | 0.023 | 0.001 | -0.02 | -0.037 | 0.01 | -0.045 | –
CSNK2A2 (UniProt P19784) | 0 | -0.209 | -0.015 | 0.383 | 0.032 | 0.375 | 0.277 | 0.024 | 0.022 | 0.666 (active) | 0.012 | -0.014 | -0.01 | -0.046 | 0.185 | -0.017 | 0.003 | 0 | 0.699 (active) | -0.015
CNNM2 (UniProt Q9H8M5) | -0.109 | -0.206 | 0.038 | 0.058 | -0.106 | -0.029 | 0.045 | 0.201 | 0.098 | 0.004 | 0.31 | 0.348 (active) | 0.048 | – | -0.031 | -0.054 | -0.157 | -0.015 | – | –
DDAH1 (UniProt O94760) | 0 | -0.008 | 0.006 | -0.027 | -0.006 | 0.035 | 0.032 | 0.051 | -0.016 | -0.016 | -0.037 | -0.045 | -0.001 | – | -0.441 (active) | 0.137 | -0.005 | -0.04 | – | –
DDX4 (UniProt Q9NQI0) | -0.043 | 0.165 | -0.112 | -0.028 | 0.114 | -0.004 | 0.002 | 0.011 | -0.109 | -0.004 | 0.04 | 0.087 | -0.032 | 0.008 | 0.1 | – | -0.051 | -0.026 | -0.055 | 0.019
CNTN4 (UniProt Q8IWV2) | 0.053 | 0.063 | 0.138 | -0.03 | 0.046 | -0.203 | -0.124 | 0.138 | 0.119 | -0.154 | -0.286 | -0.341 | 0.094 | -0.077 | – | 0.312 | -0.039 | -0.141 | 0.053 | -0.043
DBF4 (UniProt Q9UBU7) | 0.03 | 0.056 | 0.005 | -0.033 | 0.098 | -0.058 | -0.068 | -0.022 | 0.04 | – | -0.048 | -0.017 | -0.01 | -0.062 | -0.058 | -0.012 | -0.042 | – | -0.342 (active) | -0.06
DENND1B (UniProt Q6P3S1) | -0.08 | 0.153 | -0.13 | 0.04 | 0.019 | 0.007 | – | – | 0.014 | -0.034 | -0.039 | -0.114 | -0.087 | 0.151 | 0.174 | 0.031 | -0.003 | 0.011 | 0.19 | 0.405
